About 8,800 targets were measured; listed, in parts, are those with a hit and a random draw of the rest. About 0.5% of all pairs of compound and target were hits.
Tests used:
Assay in all cases: log2 fold change, soluble protein after heating vs DMSO (PISA); higher = thermal stabilisation; K562 lysate, 10 uM; active = over 0.2 and 3.5 SD of the protein, either way, in both replicates (recomputed)
[1] = compound: C1=CC=C(C=C1)[C@H](COC2=CC3=C(C=C2)NC(=O)N3)NC(=O)C4=CC=CN(C4=O)CC5=CC(=C(C=C5)F)F
How it was run: (§1)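 Dounce homogenisation of K562 pellets in PBS pH 7.4 with 1 mM MgCl2 produced a crude extract, used at 1 mg/mL protein. Exposure to 10 μM compound lasted 30 min, and aliquots were then heated for 3 min across 48°C-58°C, pooled and brought to 0.5% NP-40 at 4°C. The supernatant after 21,000xg for 90 min was quantified by TMTpro 16plex LC-MS/MS with channel sums equalised. Duplicate values are given as log-two fold change in thermal stability relative to solvent controls.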

[2] = compound: CC1=C(SC2=C1C(=N[C@H](C3=NN=C(N32)C)CC(=O)N)C4=CC=C(C=C4)Cl)C
How it was run: as §1

[3] = compound: CC1=C2C(=CC=C1)N=C(N(C2=O)C3=CC=CC=C3C)CN4C=NC5=C(N=CN=C54)N
How it was run: as §1

[4] = compound: Cc1sc2c(c1C)C(c1ccc(Cl)cc1)=N[C@@H](CC(=O)OC(C)(C)C)c1nnc(C)n1-2
How it was run: as §1

[5] = compound: c1ccc([C@@H]2C[C@H]2NC2CCNCC2)cc1
How it was run: as §1

Measured: log2 fold change

DLD (UniProt P09622)
inactive: [1] 0.005 | [2] -0.017 | [3] 0.008 | [4] -0.022 | [5] -0.076

CWC22 (UniProt Q9HCG8)
inactive: [1] -0.033 | [2] 0.028 | [3] 0.034 | [4] 0.079 | [5] 0.237

DCP1A (UniProt Q9NPI6)
Chain of UniProt Q9NPI6 (Q9NPI6 whole entry, looked up): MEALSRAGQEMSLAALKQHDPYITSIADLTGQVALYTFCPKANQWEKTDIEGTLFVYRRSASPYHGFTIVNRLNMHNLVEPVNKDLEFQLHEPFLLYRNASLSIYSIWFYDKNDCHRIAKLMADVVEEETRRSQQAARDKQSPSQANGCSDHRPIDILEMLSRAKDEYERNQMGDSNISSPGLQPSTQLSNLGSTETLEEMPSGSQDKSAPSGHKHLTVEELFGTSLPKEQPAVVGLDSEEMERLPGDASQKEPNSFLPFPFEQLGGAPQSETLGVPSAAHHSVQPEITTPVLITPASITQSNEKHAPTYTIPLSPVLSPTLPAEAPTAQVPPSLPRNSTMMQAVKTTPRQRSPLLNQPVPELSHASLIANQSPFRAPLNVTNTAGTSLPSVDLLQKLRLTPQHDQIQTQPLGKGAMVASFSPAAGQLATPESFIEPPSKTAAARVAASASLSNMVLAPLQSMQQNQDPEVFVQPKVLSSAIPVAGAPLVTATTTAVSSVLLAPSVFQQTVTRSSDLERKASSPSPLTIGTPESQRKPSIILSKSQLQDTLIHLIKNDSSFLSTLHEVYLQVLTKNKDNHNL
inactive: [1] -0.011 | [2] -0.031 | [3] 0.025 | [4] 0.018 | [5] -0.026

DGCR8 (UniProt Q8WYQ5)
Chain of UniProt Q8WYQ5 (Q8WYQ5 whole entry, looked up): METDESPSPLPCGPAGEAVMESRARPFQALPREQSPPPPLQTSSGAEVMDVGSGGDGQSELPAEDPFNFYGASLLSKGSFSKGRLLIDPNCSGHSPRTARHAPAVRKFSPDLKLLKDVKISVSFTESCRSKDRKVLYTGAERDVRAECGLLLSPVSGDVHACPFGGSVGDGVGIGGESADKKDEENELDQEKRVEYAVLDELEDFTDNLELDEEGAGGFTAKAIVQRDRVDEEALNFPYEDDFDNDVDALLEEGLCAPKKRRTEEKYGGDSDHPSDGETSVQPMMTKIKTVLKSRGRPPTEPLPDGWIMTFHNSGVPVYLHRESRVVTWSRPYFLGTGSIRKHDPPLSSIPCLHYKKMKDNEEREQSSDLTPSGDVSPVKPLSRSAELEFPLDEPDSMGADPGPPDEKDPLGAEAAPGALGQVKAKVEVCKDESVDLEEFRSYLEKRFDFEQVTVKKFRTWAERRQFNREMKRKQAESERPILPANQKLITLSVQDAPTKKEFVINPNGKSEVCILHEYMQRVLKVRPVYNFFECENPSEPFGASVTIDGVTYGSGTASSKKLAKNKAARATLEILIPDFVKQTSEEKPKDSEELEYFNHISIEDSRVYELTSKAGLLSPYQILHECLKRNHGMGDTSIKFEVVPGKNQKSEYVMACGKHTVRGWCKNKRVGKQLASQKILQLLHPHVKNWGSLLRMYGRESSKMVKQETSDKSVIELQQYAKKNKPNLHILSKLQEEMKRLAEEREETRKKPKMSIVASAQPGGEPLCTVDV
inactive: [1] -0.05 | [2] 0.063 | [3] 0.004 | [4] 0.029 | [5] 0.017

CLUH, A0A494C0R8
inactive: [1] 0.014 | [2] 0.118 | [3] 0.133 | [4] -0.116 | [5] 0.132

CHMP4A isoform 2 (UniProt Q9BY43)
inactive: [1] 0.035 | [2] -0.009 | [3] 0.007 | [4] -0.022 | [5] -0.152

COPZ1 isoform 4 (UniProt P61923)
inactive: [1] -0.101 | [2] -0.04 | [3] 0.06 | [4] 0.057 | [5] 0.096

DIAPH1 (UniProt H9KV28)
inactive: [1] 0.009 | [2] 0.023 | [3] 0.007 | [5] -0.117

CUEDC2 (UniProt Q9H467)
inactive: [1] 0.074 | [2] 0.019 | [3] -0.017 | [4] 0.013 | [5] 0.11

COG7 (UniProt P83436)
inactive: [1] -0.026 | [2] 0.026 | [3] 0.01 | [4] -0.034 | [5] 0.012

COQ8A (UniProt Q8NI60)
Chain of UniProt Q8NI60 (Q8NI60 whole entry, looked up): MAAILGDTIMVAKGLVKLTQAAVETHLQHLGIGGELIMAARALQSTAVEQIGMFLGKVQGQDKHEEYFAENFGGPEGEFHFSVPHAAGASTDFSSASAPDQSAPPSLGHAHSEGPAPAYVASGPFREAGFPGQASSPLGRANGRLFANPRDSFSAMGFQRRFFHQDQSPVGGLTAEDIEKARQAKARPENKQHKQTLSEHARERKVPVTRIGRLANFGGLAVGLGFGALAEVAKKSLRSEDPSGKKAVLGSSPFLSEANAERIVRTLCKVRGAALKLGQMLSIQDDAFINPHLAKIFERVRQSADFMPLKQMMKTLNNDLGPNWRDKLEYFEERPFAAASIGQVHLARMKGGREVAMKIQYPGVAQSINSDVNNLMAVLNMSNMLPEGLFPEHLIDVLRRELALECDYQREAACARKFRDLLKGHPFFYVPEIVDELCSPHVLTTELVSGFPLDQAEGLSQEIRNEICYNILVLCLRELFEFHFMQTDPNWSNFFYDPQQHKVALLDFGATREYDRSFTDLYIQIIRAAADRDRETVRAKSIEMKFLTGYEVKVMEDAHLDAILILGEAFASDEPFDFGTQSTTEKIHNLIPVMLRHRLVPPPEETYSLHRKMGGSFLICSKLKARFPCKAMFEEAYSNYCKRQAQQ
inactive: [1] 0.048 | [2] 0.065 | [3] 0.03 | [4] 0.007 | [5] 0

CRABP2 (UniProt P29373)
Chain of UniProt P29373 (P29373 whole entry, looked up): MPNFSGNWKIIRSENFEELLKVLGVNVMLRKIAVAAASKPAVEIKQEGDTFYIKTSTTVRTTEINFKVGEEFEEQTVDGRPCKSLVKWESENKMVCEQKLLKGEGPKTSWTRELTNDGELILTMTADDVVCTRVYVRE
inactive: [1] -0.057 | [2] -0.051 | [3] 0.055 | [4] -0.172 | [5] -0.001

CLPTM1L (UniProt Q96KA5)
Chain of UniProt Q96KA5 (Q96KA5 whole entry, looked up): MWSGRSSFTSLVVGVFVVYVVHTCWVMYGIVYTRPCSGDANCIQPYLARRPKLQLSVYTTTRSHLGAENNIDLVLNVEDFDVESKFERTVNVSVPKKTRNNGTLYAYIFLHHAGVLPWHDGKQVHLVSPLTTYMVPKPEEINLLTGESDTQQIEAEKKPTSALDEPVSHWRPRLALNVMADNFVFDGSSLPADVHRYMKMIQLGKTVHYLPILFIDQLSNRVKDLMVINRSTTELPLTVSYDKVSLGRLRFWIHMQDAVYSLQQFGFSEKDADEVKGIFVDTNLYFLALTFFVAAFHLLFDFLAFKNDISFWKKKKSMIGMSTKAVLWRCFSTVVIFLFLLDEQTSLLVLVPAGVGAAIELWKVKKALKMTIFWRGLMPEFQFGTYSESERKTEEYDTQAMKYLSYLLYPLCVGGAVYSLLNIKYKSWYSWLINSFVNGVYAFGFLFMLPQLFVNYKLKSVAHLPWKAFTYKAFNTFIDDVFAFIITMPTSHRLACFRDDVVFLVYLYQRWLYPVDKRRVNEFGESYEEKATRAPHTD
inactive: [1] -0.075 | [2] 0.039 | [3] 0.04 | [4] -0.02 | [5] 0.022

CSNK2A1 (UniProt P68400)
Chain of UniProt P68400 (P68400 whole entry, looked up): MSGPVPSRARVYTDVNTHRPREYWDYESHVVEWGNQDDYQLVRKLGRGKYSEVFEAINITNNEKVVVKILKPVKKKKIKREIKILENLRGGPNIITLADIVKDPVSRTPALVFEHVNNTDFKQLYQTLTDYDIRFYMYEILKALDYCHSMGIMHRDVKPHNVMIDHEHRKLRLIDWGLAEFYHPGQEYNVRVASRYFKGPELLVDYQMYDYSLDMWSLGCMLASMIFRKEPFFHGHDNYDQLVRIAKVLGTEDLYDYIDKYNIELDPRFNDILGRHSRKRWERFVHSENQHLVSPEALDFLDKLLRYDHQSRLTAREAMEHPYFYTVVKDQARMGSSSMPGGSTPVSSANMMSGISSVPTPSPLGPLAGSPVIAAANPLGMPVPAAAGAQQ
inactive: [1] -0.004 | [2] 0.012 | [3] -0.119 | [4] 0.034 | [5] 0.005

CTNND1 isoform 3 (UniProt O60716)
Chain of UniProt O60716 (O60716 whole entry, looked up): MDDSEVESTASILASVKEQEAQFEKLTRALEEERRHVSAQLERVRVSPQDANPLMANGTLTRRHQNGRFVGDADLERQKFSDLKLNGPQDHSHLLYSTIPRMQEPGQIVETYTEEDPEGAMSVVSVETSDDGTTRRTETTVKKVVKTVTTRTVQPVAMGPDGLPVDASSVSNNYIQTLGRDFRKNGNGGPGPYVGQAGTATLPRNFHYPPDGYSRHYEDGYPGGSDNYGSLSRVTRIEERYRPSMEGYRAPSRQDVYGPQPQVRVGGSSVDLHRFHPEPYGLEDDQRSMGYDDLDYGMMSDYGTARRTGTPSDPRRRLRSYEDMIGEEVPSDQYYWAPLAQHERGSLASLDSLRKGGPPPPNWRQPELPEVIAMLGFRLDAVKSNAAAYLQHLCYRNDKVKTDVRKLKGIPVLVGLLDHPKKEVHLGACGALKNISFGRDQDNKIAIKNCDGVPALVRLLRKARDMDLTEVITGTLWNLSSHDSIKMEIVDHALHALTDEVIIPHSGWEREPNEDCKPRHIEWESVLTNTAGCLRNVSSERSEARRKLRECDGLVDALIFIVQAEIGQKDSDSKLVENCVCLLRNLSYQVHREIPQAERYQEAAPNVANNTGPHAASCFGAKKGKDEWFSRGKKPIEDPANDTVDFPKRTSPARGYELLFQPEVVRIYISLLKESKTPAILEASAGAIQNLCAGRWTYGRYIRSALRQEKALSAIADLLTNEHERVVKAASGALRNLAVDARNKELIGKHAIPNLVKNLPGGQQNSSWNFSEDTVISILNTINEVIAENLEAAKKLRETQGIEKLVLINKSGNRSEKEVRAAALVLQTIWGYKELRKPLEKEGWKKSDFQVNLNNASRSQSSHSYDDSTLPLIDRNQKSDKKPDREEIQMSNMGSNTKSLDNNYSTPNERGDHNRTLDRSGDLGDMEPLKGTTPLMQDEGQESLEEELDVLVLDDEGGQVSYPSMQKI
inactive: [1] -0.021 | [2] 0.035 | [3] 0.058 | [4] 0.036 | [5] 0.028

CNP (UniProt P09543)
Chain of UniProt P09543 (P09543 whole entry, looked up): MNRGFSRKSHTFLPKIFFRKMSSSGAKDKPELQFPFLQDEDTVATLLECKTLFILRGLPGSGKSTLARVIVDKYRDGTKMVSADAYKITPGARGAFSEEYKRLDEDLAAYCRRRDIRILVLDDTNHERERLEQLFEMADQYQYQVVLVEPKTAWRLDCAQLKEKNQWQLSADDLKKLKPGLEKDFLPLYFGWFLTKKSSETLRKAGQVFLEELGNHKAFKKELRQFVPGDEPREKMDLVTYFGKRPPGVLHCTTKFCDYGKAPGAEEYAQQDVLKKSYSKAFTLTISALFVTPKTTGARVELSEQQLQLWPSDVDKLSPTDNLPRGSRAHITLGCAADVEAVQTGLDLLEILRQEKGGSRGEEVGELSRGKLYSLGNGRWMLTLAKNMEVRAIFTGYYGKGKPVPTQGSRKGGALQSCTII
inactive: [1] -0.022 | [2] 0.001 | [3] 0.036 | [4] 0.016 | [5] 0.021

CMBL (UniProt Q96DG6)
inactive: [1] -0.01 | [2] -0.011 | [3] -0.027 | [4] -0.041 | [5] -0.078

DDX39A (UniProt O00148)
Chain of UniProt O00148 (O00148 whole entry, looked up): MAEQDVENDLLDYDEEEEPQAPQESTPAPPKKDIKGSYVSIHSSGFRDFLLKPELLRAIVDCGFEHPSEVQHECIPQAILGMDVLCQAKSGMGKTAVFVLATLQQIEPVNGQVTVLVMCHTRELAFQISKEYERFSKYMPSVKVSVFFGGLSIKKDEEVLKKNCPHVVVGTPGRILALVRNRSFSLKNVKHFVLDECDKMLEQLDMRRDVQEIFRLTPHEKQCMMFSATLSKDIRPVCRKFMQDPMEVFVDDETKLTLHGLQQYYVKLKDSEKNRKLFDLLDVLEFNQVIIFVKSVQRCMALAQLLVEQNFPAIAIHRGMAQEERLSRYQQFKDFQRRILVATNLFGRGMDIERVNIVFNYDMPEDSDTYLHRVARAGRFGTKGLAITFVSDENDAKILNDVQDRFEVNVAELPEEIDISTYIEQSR
inactive: [1] -0.022 | [2] -0.018 | [3] 0.02 | [4] -0.016 | [5] 0

Reference: the supplement of paper PMC10849652
